# Data as given in PubChem BioAssay (NCI).
# Compounds without any hit were thinned out: in the full panel of roughly 79,000, 15% have a hit. Values without a mark were called inactive. The source made the active and inactive calls. No stated cut-off is given here; in the data, active means growth inhibition above about 70%; inactive means the rest.
# Key:
# [1] = NCI Yeast Anticancer Drug Screen. Data for the rad52 strain (AID 147);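 further: 0% = growth of vehicle-treated control cultures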; settings: S. cerevisiae rad52 mutant growth inhibition, hits give high values
# How it was run: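 Screen used a yeast mutant impaired in DNA repair. After compound exposure, growth was measured. Values reflect inhibition compared with vehicle-treated cells.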
# [2] = NCI Yeast Anticancer Drug Screen. Data for the wt1 strain (AID 149);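 further: 0% = growth of vehicle-treated wt1 cultures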; settings: S. cerevisiae wt1 strain (SPY 50644) growth inhibition, hits give high values
# How it was run: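 Measured: growth of wt1 yeast under compound versus vehicle treatment, reported as inhibition.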
# [3] = NCI Yeast Anticancer Drug Screen. Data for the rad50EPP+ strain (AID 151);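 further: 0% = growth of vehicle-treated control cultures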; settings: S. cerevisiae rad50 mutant strain, hits give high values
# How it was run: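 Exposing the rad50EPP+ strain to each compound, growth was compared with vehicle-only cultures to give inhibition.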
# [4] = NCI Yeast Anticancer Drug Screen. Data for the rad50 strain (AID 155);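 further: 0% = growth of vehicle-only cultures of the same strain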; settings: S. cerevisiae rad50 strain growth inhibition, hits give high values
# How it was run: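 Growth of the mutant yeast was measured after compound exposure and referenced to vehicle-treated cultures.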
# [5] = NCI Yeast Anticancer Drug Screen. Data for the mec2-1 strain (AID 157); settings: S. cerevisiae mec2-1 strain, hits give high values
# How it was run: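 Readout is yeast growth inhibition, normalised to vehicle-treated controls, in the mec2-1 strain exposed to compound.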
# [6] = NCI Yeast Anticancer Drug Screen. Data for the rad14 strain (AID 159);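 further: 0% = growth of vehicle-treated control cultures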; settings: S. cerevisiae rad14 strain growth inhibition, hits give high values
# How it was run: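 Here, inhibition of yeast growth was measured after compound exposure, using a strain with a genetic defect in DNA damage repair and vehicle-treated cultures as the reference.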
# [7] = NCI Yeast Anticancer Drug Screen. Data for the sgs1 mgt1 strain (AID 161);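 further: 0% = growth of cultures given vehicle only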; settings: S. cerevisiae sgs1 mgt1 strain, hits give high values
# How it was run: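 Compounds are added to genetically altered yeast, and growth is compared with cultures given vehicle alone to give percent inhibition.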
# [8] = NCI Yeast Anticancer Drug Screen. Data for the CLN2oe strain (AID 163);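 further: 0% = growth of vehicle-only control cultures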; settings: S. cerevisiae CLN2oe strain, hits give high values
# How it was run: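 Values reflect how much compound exposure reduced yeast growth, referenced to vehicle-exposed cells. Assay organism is a strain with a defined genetic change affecting cell-cycle control.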
# [9] = NCI Yeast Anticancer Drug Screen. Data for the cln2 rad14 strain (AID 165);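 further: 0% = growth equal to vehicle treated cultures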; settings: S. cerevisiae cln2 rad14 strain, hits give high values
# How it was run: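 Relative to vehicle controls, growth inhibition of compound-treated cln2 rad14 yeast was recorded.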
# [10] = NCI Yeast Anticancer Drug Screen. Data for the bub3 strain (AID 167); settings: S. cerevisiae bub3 mutant strain, hits give high values
# How it was run: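 Whole-cell yeast assay. The mutant strain was incubated with compounds, and growth inhibition was determined by comparison with vehicle-treated cells.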
# [11] = NCI Yeast Anticancer Drug Screen. Data for the wt2 strain (AID 169);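 further: 0% = growth of vehicle-treated yeast cultures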; settings: S. cerevisiae wt2 strain growth inhibition, hits give high values
# How it was run: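 Values express reduction in yeast growth under compound treatment, referenced to vehicle-treated cells.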
# [12] = NCI Yeast Anticancer Drug Screen. Data for the mlh1 strain (AID 171);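 further: 0% = growth of vehicle-treated control cultures of the same strain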; settings: S. cerevisiae mlh1 strain growth inhibition, hits give high values
# How it was run: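 Steps: expose the defined-mutant yeast strain to compound; expose a parallel culture to vehicle; measure growth; express compound effect as inhibition relative to the vehicle culture.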
# [13] = NCI Yeast Anticancer Drug Screen. Data for the sgs1 strain (AID 173);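 further: 0% = growth of vehicle-only control cultures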; settings: S. cerevisiae sgs1 mutant, hits give high values
# How it was run: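 Treat defined-mutant yeast with compound; measure growth; calculate inhibition relative to vehicle-treated cells.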
# [14] = NCI Yeast Anticancer Drug Screen. Data for the mlh1 rad18 strain (AID 175); settings: S. cerevisiae mlh1 rad18 strain growth inhibition, hits give high values
# How it was run: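 Test agents were incubated with a yeast strain of defined genotype (DNA damage repair defect). Inhibition of growth was derived by comparison with vehicle-exposed cultures.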
# [15] = NCI Yeast Anticancer Drug Screen. Data for the rad18 strain (AID 177); settings: S. cerevisiae rad18 mutant growth inhibition, hits give high values
# How it was run: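 A genetically defined yeast mutant impaired in DNA damage repair was treated with test compounds, then its growth was measured against cultures receiving vehicle alone.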
# [16] = at 5.0 µM (retest, dose inferred, filed as 0.5)
# [17] = at 50.0 µM (retest, dose inferred, filed as 5.0)
smiles,measurement,setting,value
CSC(=S)Nc1cccc(C)n1,growth inhibition,[1]; at 1.2 µM,-6%
same,growth inhibition,[1]; at 3.7 µM,-5%
same,growth inhibition,[1]; at 11.0 µM,-3%
same,growth inhibition,[1]; at 33.0 µM,23%
same,growth inhibition,[1]; at 100.0 µM,63%
same,growth inhibition,[2]; at 1.2 µM,-35%
same,growth inhibition,[2]; at 3.7 µM,-24%
same,growth inhibition,[2]; at 11.0 µM,-25%
same,growth inhibition,[2]; at 33.0 µM,-15%
same,growth inhibition,[2]; at 100.0 µM,3%
same,growth inhibition,[3]; at 1.2 µM,-15%
same,growth inhibition,[3]; at 3.7 µM,-19%
same,growth inhibition,[3]; at 11.0 µM,-27%
same,growth inhibition,[3]; at 33.0 µM,-24%
same,growth inhibition,[3]; at 100.0 µM,68%
same,growth inhibition,[4]; at 1.2 µM,-25%
same,growth inhibition,[4]; at 3.7 µM,-4%
same,growth inhibition,[4]; [16],88% (active)
same,growth inhibition,[4]; at 11.0 µM,-11%
same,growth inhibition,[4]; at 33.0 µM,28%
same,growth inhibition,[4]; [17],99% (active)
same,growth inhibition,[4]; at 50.0 µM,41.8%
same,growth inhibition,[4]; at 100.0 µM,79% (active)
same,growth inhibition,[5]; at 1.2 µM,-61%
same,growth inhibition,[5]; at 3.7 µM,-61%
same,growth inhibition,[5]; [16],70% (active)
same,growth inhibition,[5]; at 11.0 µM,-58%
same,growth inhibition,[5]; at 33.0 µM,-36%
same,growth inhibition,[5]; [17],99% (active)
same,growth inhibition,[5]; at 50.0 µM,31.6%
same,growth inhibition,[5]; at 100.0 µM,34%
same,growth inhibition,[6]; at 1.2 µM,-19%
same,growth inhibition,[6]; at 3.7 µM,-15%
same,growth inhibition,[6]; at 11.0 µM,9%
same,growth inhibition,[6]; at 33.0 µM,2%
same,growth inhibition,[6]; at 100.0 µM,50%
same,growth inhibition,[7]; [16],-18%
same,growth inhibition,[7]; [17],29%
same,growth inhibition,[7]; at 50.0 µM,45%
same,growth inhibition,[8]; at 1.2 µM,-24%
same,growth inhibition,[8]; at 3.7 µM,-8%
same,growth inhibition,[8]; at 11.0 µM,-13%
same,growth inhibition,[8]; at 33.0 µM,12%
same,growth inhibition,[8]; at 100.0 µM,24%
same,growth inhibition,[9]; [16],9%
same,growth inhibition,[9]; [17],65%
same,growth inhibition,[9]; at 50.0 µM,38.2%
same,growth inhibition,[10]; at 1.2 µM,-9%
same,growth inhibition,[10]; at 3.7 µM,-16%
same,growth inhibition,[10]; [16],39%
same,growth inhibition,[10]; at 11.0 µM,-3%
same,growth inhibition,[10]; at 33.0 µM,15%
same,growth inhibition,[10]; [17],63%
same,growth inhibition,[10]; at 50.0 µM,54%
same,growth inhibition,[10]; at 100.0 µM,74% (active)
same,growth inhibition,[11]; at 1.2 µM,-29%
same,growth inhibition,[11]; at 3.7 µM,-30%
same,growth inhibition,[11]; at 11.0 µM,-31%
same,growth inhibition,[11]; at 33.0 µM,-10%
same,growth inhibition,[11]; at 100.0 µM,31%
same,growth inhibition,[12]; at 1.2 µM,-42%
same,growth inhibition,[12]; at 3.7 µM,-40%
same,growth inhibition,[12]; at 11.0 µM,-35%
same,growth inhibition,[12]; at 33.0 µM,-12%
same,growth inhibition,[12]; at 100.0 µM,66%
same,growth inhibition,[13]; at 1.2 µM,-47%
same,growth inhibition,[13]; at 3.7 µM,-49%
same,growth inhibition,[13]; at 11.0 µM,-32%
same,growth inhibition,[13]; at 33.0 µM,-6%
same,growth inhibition,[13]; at 100.0 µM,62%
same,growth inhibition,[14]; [16],55%
same,growth inhibition,[14]; [17],99% (active)
same,growth inhibition,[14]; at 50.0 µM,70.1% (active)
same,growth inhibition,[15]; at 1.2 µM,-20%
same,growth inhibition,[15]; at 3.7 µM,-15%
same,growth inhibition,[15]; at 11.0 µM,-22%
same,growth inhibition,[15]; at 33.0 µM,9%
same,growth inhibition,[15]; at 100.0 µM,69%
